The source of these data is PubChem BioAssay (NCI).

The structures appear in SMILES notation. Compounds without any hit were thinned out: in the full panel of roughly 83,000, 20% have a hit.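 Percent growth is the endpoint: 0 to 100 indicates growth inhibition (40 means 60% inhibition), 0 means no net growth, and negative values indicate cell death.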 Values without a mark were called inactive. Calls of active or inactive are those of the source. How the source made its calls: active means growth percent below 10; inactive means the rest.

What all share (assay): NCI-60 one-dose screen, 48 h (100 = growth as untreated, 0 = no growth, -100 = all killed)
Holding throughout (settings): 10 µM unless noted

The test system of experiment [1] is T-47D breast.
Experiment [2] has as its system BT-549 breast.
The test system of experiment [3] is MDA-MB-435 melanoma.
The subject of experiment [4] is SW-620 colon.
In experiment [5] the test system is MCF7 breast.
Experiment [6] concerns HCT-116 colon.
Experiment [7] has as its system HCC-2998 colon.
In experiment [8] the test system is KM12 colon.

For `O=C(/C=C/c1c(-c2ccccc2)[nH]c2ccccc12)S(=O)(=O)c1ccccc1`, the growth in experiment [1] was 29.4%; in experiment [2], 87.9%; in experiment [3], 9.36% (active); in experiment [4], 39.8%; in experiment [5], 43.3%; in experiment [6], 46.1%. The growth in experiment [7] was 60.7%; in experiment [8], 36.3%.
Take `CCCCNCCCN(CCCC)CCCNCCCC`: the growth in experiment [1] is 105%; in experiment [2], 97.2%; in experiment [3] it was 94.3%; in experiment [4], 101%; in experiment [5], 95.8%; in experiment [6] it was 90.9%. The growth in experiment [7] is 103%; in experiment [8] it was 107%.
Consider `Cc1n(Cc2ccc3ccccc3c2)cc[n+]1Cc1ccc2ccccc2c1`, for which the growth in experiment [1] was 0.847% (active); in experiment [2] it was -13.6% (active); in experiment [3], -14.6% (active); in experiment [4], 18.7%; in experiment [5], 7.52% (active); in experiment [6], 6.14% (active). The growth in experiment [7] was 7.45% (active); in experiment [8], -9.94% (active).
Turning to `N#Cc1ncc(-c2ccc(C(F)(F)F)cc2)c(NC2CCCCCC2)n1`, the growth in experiment [1] was 7.65% (active); in experiment [2] it was 49.5%; in experiment [3] it was 8.67% (active); in experiment [4], 19.9%; in experiment [5], 14%; in experiment [6] it was 15.6%. The growth in experiment [7] was 73.2%; in experiment [8], 22.3%.
For `Nc1ccn(C2O[C@H](CO)[C@@H](O)[C@@H]2O)c(=O)n1` (stereo partly drawn), the growth in experiment [1] is 80.5%; in experiment [2], 81.2%; in experiment [3], 45.3%; in experiment [4], 45.9%; in experiment [5] it was 24%; in experiment [6], 32.4%. The growth in experiment [7] is 53.5%; in experiment [8], 58.1%.
On to `COc1ccccc1-n1c(-c2ccc(O)cc2C)cn2c3c(=O)[nH]c(=O)n(C)c3nc12`, for which the growth was 77.3% in experiment [1]; 135% in experiment [2]; 101% in experiment [3]; 94.7% in experiment [4]; 91.7% in experiment [5]; 97% in experiment [6]. The growth was 104% in experiment [7] and 103% in experiment [8].
As for `O=C1/C=C/[C@@H](O)[C@@H]2C[C@@H](O)C[C@H]2/C=C/CCC[C@H](CO)O1`, the growth in experiment [1] was 32.5%; in experiment [2] it was 20.1%; in experiment [3] it was 18.5%; in experiment [4], 10.5%; in experiment [5], -2.04% (active); in experiment [6], 2.08% (active). For the same compound, the growth in experiment [7] was -22.5% (active); in experiment [8], 2.96% (active).
Turning to `CC(=O)Nc1c(Cl)cc2c(c1Cl)Cc1cc([N+](=O)[O-])ccc1-2`, the growth was 53.4% in experiment [1]; 84.4% in experiment [2]; 81% in experiment [3]; 81.5% in experiment [4]; 27.8% in experiment [5]; 72.6% in experiment [6]. Further, the growth is 87.4% in experiment [7] and 78.2% in experiment [8].
For the compound `CCOC(=O)/C=C1/SC(=Nc2ccc(C#N)cc2)N(Cc2ccco2)C1=O`, the growth in experiment [1] is 12.1%; in experiment [2], 44.8%; in experiment [3], 50.5%; in experiment [4], 12%; in experiment [5] it was 12.6%; in experiment [6] it was -61.6% (active). For the same compound, the growth was 64.7% in experiment [7] and 60.9% in experiment [8].
On to `O=C(COc1ccc(/C=C2\Oc3ccc4ccccc4c3C2=O)cc1)c1ccc([N+](=O)[O-])cc1`, for which the growth in experiment [1] was 73.1%; in experiment [2], 9.91% (active); in experiment [3], 104%; in experiment [4], 98.5%; in experiment [5], 15.6%; in experiment [6] it was 74.1%. The results for the growth in experiment [7] and in experiment [8] were 95.5% and 93.5%, respectively.
As to `COc1cc(NC(C)CCCN)c2nc(C)ccc2c1Oc1ccc(F)cc1` (stereo not drawn), the growth in experiment [1] was 87.4%; in experiment [2] it was 70.5%; in experiment [3] it was 104%; in experiment [4], 67%; in experiment [5], 62.1%; in experiment [6], 33.9%. The growth in experiment [7] is 21.6%; in experiment [8], 78.9%.
On to `O=C(Nc1ccc(Cl)cc1)Nc1ccccc1CNc1nc(Nc2ccc(OCCN3CCCC3)cc2)ncc1Cl`, for which the growth in experiment [1] was 105%; in experiment [2], 77.6%; in experiment [3] it was -28.9% (active); in experiment [4], -14.9% (active); in experiment [5], -10.5% (active); in experiment [6] it was -28.7% (active). Also, the growth in experiment [7] was -21.1% (active); in experiment [8], 11.3%.
For `CC(C)=CCCC(C)c1ccc(C)c2c1OCN(CC1CCNCC1)C2` (stereo not drawn), the growth in experiment [1] is -94.4% (active); in experiment [2], 55.8%; in experiment [3], 14.7%; in experiment [4], 28%; in experiment [5], 36.6%; in experiment [6], -37.2% (active). In addition, the growth was -82.1% (active) in experiment [7] and 38.4% in experiment [8].
As to `COc1ccc(C2CC(c3ccc(Nc4ccnc5cc(Cl)ccc45)cc3)=NN2C(C)=O)cc1` (stereo not drawn), the growth was 40% in experiment [1]; 68.5% in experiment [2]; 23% in experiment [3]; 87.2% in experiment [4]; 55.7% in experiment [5]; 61.3% in experiment [6]. Also, the growth in experiment [7] was 70%; in experiment [8] it was 59.3%.
As to `CN(C)c1ccc(-n2nc3ccccc3n2)cc1`, the growth is 78.4% in experiment [1]; 91.6% in experiment [2]; 100% in experiment [3]; 95.9% in experiment [4]; 89.9% in experiment [5]; 77% in experiment [6]. Moreover, the growth is 75.3% in experiment [7] and 108% in experiment [8].
In the case of `COCCOCCOCCOCCOc1ccc2c(c1)C(=O)c1nc3ncccc3c(=O)n1-2`, the growth in experiment [1] was 11.3%; in experiment [2] it was -95.7% (active); in experiment [3] it was -100% (active); in experiment [4] it was -100% (active); in experiment [5], -64.6% (active); in experiment [6] it was -32.7% (active). The growth is -68.1% (active) in experiment [7] and -57% (active) in experiment [8].
